Most compounds without a hit are left out; they make up all but 0.9% or so of the library.
Lamin A splicing: modulators of lamin A splicing; actives 0.01% (n = 200,000); HeLa LMNA splicing GFP/RFP minigene ratio, 48 h; Potency, µM (highest dose often 46.1 µM), for inactives: top-dose ratio change, negative = inhibition, actives largely listed as inhibitors; active = well fitted inhibition curve with a large enough effect in the signal ratio, with a control signal flat, not every such curve was filed as active; inconclusive = small, poorly fitted or top-dose-only effect, or effect the other way, or a change in a side signal; the % refers to the signal ratio
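S3 HeLa cells stably expressing lamin A-EGFP splicing minigene plus DsRed2, 600 cells/well, 48 h compound exposure at 37C. Laser-scanning cytometry; analysed as GFP (500-530 nm)/RFP (575-640 nm) total intensity ratio; 0.5% DMSO vehicle.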
BLM inh: blocks DNA unwinding by human BLM helicase | recombinant BLM DNA unwinding, fluorescence dequenching | AID 2528 | actives 0.2% (n = 350,000) | Potency, µM (highest dose often 56.1 µM), inactives show top-dose activity change, negative = inhibition, most hits filed as inhibitors;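 note: plate controls were vehicle for no effect and no enzyme for full effect; nearly all actives have a fitted effect of over 35% in size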
Target sequence (P54132 whole entry, looked up): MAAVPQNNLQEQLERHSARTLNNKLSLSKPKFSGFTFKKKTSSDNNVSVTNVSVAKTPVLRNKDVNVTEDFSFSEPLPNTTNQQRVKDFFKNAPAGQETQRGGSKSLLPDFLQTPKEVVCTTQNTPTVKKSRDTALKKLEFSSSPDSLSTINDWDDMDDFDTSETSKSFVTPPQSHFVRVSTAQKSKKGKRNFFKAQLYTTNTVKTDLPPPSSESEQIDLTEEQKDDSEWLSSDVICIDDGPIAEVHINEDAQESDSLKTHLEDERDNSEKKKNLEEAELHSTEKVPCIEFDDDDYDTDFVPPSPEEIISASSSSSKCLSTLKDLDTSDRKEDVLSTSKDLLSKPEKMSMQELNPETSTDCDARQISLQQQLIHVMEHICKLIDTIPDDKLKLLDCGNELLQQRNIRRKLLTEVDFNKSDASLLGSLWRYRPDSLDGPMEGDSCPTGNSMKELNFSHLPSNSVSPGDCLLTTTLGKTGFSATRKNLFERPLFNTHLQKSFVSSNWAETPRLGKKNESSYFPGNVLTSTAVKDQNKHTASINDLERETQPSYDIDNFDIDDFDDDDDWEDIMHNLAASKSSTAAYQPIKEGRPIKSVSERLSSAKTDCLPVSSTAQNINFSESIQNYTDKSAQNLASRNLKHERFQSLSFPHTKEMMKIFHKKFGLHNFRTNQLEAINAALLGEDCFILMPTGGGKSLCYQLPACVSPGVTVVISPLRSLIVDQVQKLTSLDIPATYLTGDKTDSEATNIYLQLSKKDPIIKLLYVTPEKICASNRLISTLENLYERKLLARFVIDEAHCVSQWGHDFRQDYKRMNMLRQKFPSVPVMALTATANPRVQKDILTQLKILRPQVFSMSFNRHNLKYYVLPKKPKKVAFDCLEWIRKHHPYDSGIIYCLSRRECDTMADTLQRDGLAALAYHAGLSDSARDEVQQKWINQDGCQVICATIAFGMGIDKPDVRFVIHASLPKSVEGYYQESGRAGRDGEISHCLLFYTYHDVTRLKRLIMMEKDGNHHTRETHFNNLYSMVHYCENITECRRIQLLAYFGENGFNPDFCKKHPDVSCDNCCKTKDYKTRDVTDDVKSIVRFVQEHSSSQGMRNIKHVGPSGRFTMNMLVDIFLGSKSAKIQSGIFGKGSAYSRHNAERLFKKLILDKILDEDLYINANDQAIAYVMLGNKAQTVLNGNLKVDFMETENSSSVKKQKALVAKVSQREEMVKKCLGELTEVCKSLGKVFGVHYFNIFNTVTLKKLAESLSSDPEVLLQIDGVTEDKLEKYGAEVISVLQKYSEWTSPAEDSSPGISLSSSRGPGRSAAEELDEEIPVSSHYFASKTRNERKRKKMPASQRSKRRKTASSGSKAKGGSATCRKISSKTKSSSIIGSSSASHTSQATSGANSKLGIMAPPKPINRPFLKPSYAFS
TDP1 inh: blocks human tyrosyl-DNA phosphodiesterase 1; recombinant TDP1, AlphaScreen DNA substrate cleavage; Potency, µM (highest dose often 130 µM), for the others: top-dose activity change, negative = inhibition, usual class: inhibitors; actives 0.28% (n = 350,000); AID 485290; note: nearly all actives have a fitted effect of over 40% in size
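Here, a 5' biotin and 3' phosphotyrosine-FITC DNA oligonucleotide reports Tdp1 activity: intact substrate bridges AlphaScreen beads, while cleavage leaves a 3' phosphate and drops signal. All incubations at room temperature.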
KAT2A inh: inhibitors of human GCN5L2 histone acetyltransferase; actives 0.21% (n = 390,000); Q92830; GCN5L2 HAT assay, ThioGlo1 CoA-SH fluorescence; Potency, µM (top dose mostly 58.9 µM), for inactives: top-dose activity change, negative = inhibition, actives largely listed as inhibitors
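qHTS, 1536-well. 20nM enzyme, pH 7.5 HEPES/EDTA/Tween-20 buffer; 15 min compound preinc., RT. Start: 75uM H3(1-25), 70uM AcCoA, 50uM ThioGlo1. Read Ex340/Em540 at t=0 (autofluorescence flag) and t=20 min.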
APE1 inh: inhibitors of human APE1 endonuclease; P27695; recombinant APE1, TAMRA/BHQ-2 abasic DNA cleavage fluorescence; Potency, µM (top dose mostly 65.8 µM), inactives show at the highest dose activity change, negative = inhibition, usual class: inhibitors; actives 0.35% (n = 350,000); AID 2517;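 note: plate controls were vehicle for no effect and reference inhibitor for full effect; nearly all actives have a fitted effect of over 55% in size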
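Quantitative HTS: incision of a TAMRA/BHQ-2 double-stranded substrate bearing a tetrahydrofuran abasic site by 0.75 nM APE1 raises fluorescence. Substrate 50 nM final, added after 15 min compound preincubation at room temperature; progress as third-minus-first kinetic read difference.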
RECQ1 inh-1: RECQ1 (human) helicase inhibition; RECQ1 DNA unwinding, red fluorescence kinetic read; actives 0.54% (n = 240,000); Potency, µM (highest dose often 57.3 µM), for inactives: top-dose activity, negative = inhibition, actives largely listed as inhibitors;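 note: plate controls were vehicle for no effect and no enzyme for full effect; nearly all actives have a fitted effect of over 30% in size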
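RECQ1T1 50 nM; forked duplex (20 bp + 30-nt ss tails) 200 nM, ATP 2 mM final; pH 8.0, 2 mM MgCl2, 2.5 ug/ml poly(dI-dC); 15 min compound preincubation; discontinuous kinetic read over 2 h at RT.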
RECQ1 inh conf: confirmation of human RECQ1 helicase inhibitors; Potency, µM (doses to about 229 µM), for the others: at the highest dose activity change, negative = inhibition, actives largely listed as inhibitors; shares compounds with RECQ1 inh-1; RECQ1 helicase DNA unwinding, fluorescence; actives 28% (n = 610); note: nearly all actives have a fitted effect of over 45% in size
RECQ1 ADP FP: counter-screen for RECQ1 inhibitors: ADP displacement; AID 2711; actives 27% (n = 530); shares compounds with RECQ1 inh-1; Potency, µM (highest dose often 228 µM), for inactives: at the highest dose activity change, negative = inhibition, hits mostly inhibitors; ADP fluorescence polarization displacement counterscreen; note: nearly all actives have a fitted effect of over 45% in size
RECQ1 inh-2: RECQ1 helicase inhibition confirmed, round 2; shares compounds with RECQ1 inh-1; recombinant RECQ1 DNA unwinding, red fluorescence; Potency, µM (titrated, usually from 119 µM), without a hit: at the top dose activity, negative = inhibition, actives largely listed as inhibitors; actives 15% (n = 1,100); note: nearly all actives have a fitted effect of over 50% in size
Active calls of the source: *; i = inactive; ? = inconclusive; / = no result shown; [ ] = another dose, or the depositor's remark. Unless noted, calls come from the whole dose curve; as a rule, active = well fitted curve in the direction sought with a large enough effect; inconclusive = small, poorly fitted or top-dose-only effect, or another doubt; inactive = no such curve, though single readings can be large; an effect the other way counts as inactive or inconclusive. Unless noted, % is set by controls: 0 for no effect and ±100 for the full control effect; potency is the fitted concentration of half-maximal effect.

SMILES | Lamin A splicing | BLM inh | TDP1 inh | KAT2A inh | APE1 inh | RECQ1 inh-1 | RECQ1 inh-2 | others
Cc1nc2cnc(N3CCN(C)CC3)nc2n(Cc2ccc(F)cc2)c1=O | 1% | 5% | / | -4% | 13% | -4% | /
CCN(CC)c1ccc(/C=C/C(=O)c2ccc(Br)cc2)cc1 | -24% | -19% | / | -6% | -6% | 8.9µM* | 50µM* | RECQ1 inh conf=63µM*
NC(=O)c1cccc(-c2noc(-c3ccccc3C(F)(F)F)n2)c1 | / | / | / | / | 2% | / | /
CCCN1C(=O)/C(=C/c2ccc(C)o2)SC1=Nc1ccc(OC)cc1 | ? | -6% | 9% | -1% | -6% | ? | -26%
O=C(O)CCC(=O)N1CCc2cc(S(=O)(=O)N3CC=C(c4ccccc4)CC3)ccc21 | -9% | -6% | / | -5% | -6% | -17% | / | RECQ1 inh conf=-3%;RECQ1 ADP FP=?
CCN(CCCCN1C(=O)c2ccccc2C1=O)c1ccc2c(c1)C(=O)N(C)C2=O | -6% | -24% | / | -23% | ? | 28µM* | ?
O=C(OCc1nnc(-c2ccccc2)o1)c1ccc(S(=O)(=O)NCc2ccco2)cc1 | -8% | -12% | -3% | -20% | ? | 40µM* | ?
CCc1c2c(nc3ccc4c(c13)OCCO4)-c1nc3ccccc3c(=O)n1C2 | / | -10% | 3% | / | 27% | 9% | /
COc1cccc(COCCN2CCN(S(=O)(=O)c3ccccc3)CCC2=O)c1 | / | 4% | 9% | / | -3% | 9% | /
COc1cc(NC(=O)C2CCN(S(=O)(=O)c3cccc4nonc34)CC2)cc(OC)c1 | -1% | -2% | 3% | ? | 12% | 16µM* | -2%
O=C1C[C@H](c2ccc3ccccc3c2)N1S(=O)(=O)c1ccccc1[N+](=O)[O-] | / | 0% | 8% | / | -3% | 17% | /
Cc1coc2c1c(C)cc1oc(=O)c(CC(=O)NCc3ccc(Cl)cc3)c(C)c12 | / | 0% | -2% | -8% | / | / | /
CCCCn1c(=O)c2[nH]c(C34CC5CC(CC3C5)C4)nc2n(CCCO)c1=O | / | -8% | 10% | ? | -3% | -4% | /
COc1ccc2cc(C)c3nnc(SCC(=O)Nc4cc(OC)c(OC)cc4C(=O)O)n3c2c1 | -5%[46 µM] | -1% | 1% | -1% | 1% | -3% | / | RECQ1 inh conf=21%;RECQ1 ADP FP=-8%
Cc1ccc(-c2ccc(C3C(C#N)=C(N)Oc4n[nH]c(C)c43)o2)cc1 (configuration not stated) | ? | ? | 12% | 11% | ? | 14µM* | -12%
Cc1ccc(OCC(O)CNS(=O)(=O)c2ccccc2C(=O)O)cc1 (configuration not stated) | 13% | -12% | 6% | 2% | 5% | 8% | / | RECQ1 inh conf=-1%;RECQ1 ADP FP=3%
FC(F)(F)c1ccccc1-c1nccc(-n2ccnc2)n1 | ? | 1% | / | ? | -1% | -2% | /
CNc1ccc(/C=C/C(=O)c2ccc(C)cc2)cc1[N+](=O)[O-] | ? | -7% | 5% | 18% | -11% | ? | 53%
CCn1c(SCC(=O)Nc2cc(C)on2)nnc1-c1ccc(S(=O)(=O)N2CCCC2)cc1 | 0% | -1% | -5% | -16% | 1% | i | /
COc1ccc(-c2nc3cnc(N4CCOCC4)nc3n(CCc3ccccc3)c2=O)cc1 | ? | -1% | / | -10% | 2% | -11% | /
O=C(NCc1ccco1)c1cccc2c1C(=O)c1ccc(N3CCC(Cc4ccccc4)CC3)cc1S2(=O)=O | / | / | 1% | -12% | -13% | / | /
O=C1C(=Cc2ccc(Br)o2)C(=O)c2ccccc21 | -14% | -2% | ? | ? | 8.9µM* | 8.9µM* | / | RECQ1 inh conf=?
CCCCNC(=O)COC(=O)c1c2c(nc3ccccc13)/C(=C/c1cccs1)CC2 | -11% | -20% | 2% | -19% | 10% | 5% | /
CCCC[C@@H](C)/C=C(C)/C=C(\C)C(=O)NC1=C[C@@](O)(/C=C/C=C/C=C/C(=O)NC2=C(O)CCC2=O)[C@@H]2O[C@@H]2C1=O | / | ? | -2% | ? | ? | ? | /
Cc1ccc(Oc2nc3ccccn3c(=O)c2/C=C(\C#N)C(=O)Nc2c(C)n(C)n(-c3ccccc3)c2=O)c(C)c1 | -19% | -4% | 1% | 0% | 2% | -1% | / | RECQ1 inh conf=-2%;RECQ1 ADP FP=10%
SMILES | Lamin A splicing | BLM inh | TDP1 inh | KAT2A inh | APE1 inh | RECQ1 inh-1 | RECQ1 inh-2 | others
O=C1C[C@@H](c2ccccc2Cl)N1S(=O)(=O)c1ccccc1[N+](=O)[O-] | / | 5% | 7% | / | -1% | i | /
CSc1nc2sc3c(c2c(=O)n1C)CCC3 | / | 0% | 1% | ? | 6% | / | /
O=C1c2cc(O)cc(O)c2OC[C@@H]1c1ccc(O)c(O)c1 | / | 1% | 2% | -8% | ? | -9% | /
Cc1csc(NC(=O)CSc2nnc(-c3ccc(S(=O)(=O)N4CCCC4)cc3)o2)n1 | 9% | 1% | 5% | -3% | 0% | -1% | / | RECQ1 inh conf=8%;RECQ1 ADP FP=11%
COc1ccccc1CN1C(=O)c2cccc3cccc(c23)C1=O | -5% | -1% | 1% | -12% | 2% | 25µM* | 4%
CNc1cc2c(cc1S(=O)(=O)Nc1ccc(C)c(C)c1)CCC(=O)N2 | / | / | 2% | / | / | / | /
CC(C)Nc1ccc(Nc2ccnc3cc4ccccc4cc23)cc1 | / | ? | 11% | -27% | ? | 22µM* | / | RECQ1 inh conf=22µM*;RECQ1 ADP FP=37%[91.9 µM]
CCOC(=O)CSc1nc2cc(OC)c(OC)cc2cc1C#N | / | / | 0% | / | / | / | /
Cc1cccc(C)c1-n1c(SCC(=O)Nc2ccc(C(=O)O)cc2)nnc1-c1ccc([S+](=O)([O-])N2CCCC2)cc1 | / | / | / | / | 24% | / | /
CN(C)c1ccc(/C=C/C(=O)c2ccccc2)cc1[N+](=O)[O-] | ? | -11% | -3% | -10% | -1% | 6% | /
NCCCC[C@H](NC(=O)CNC(=O)[C@@H]1CCCN1C(=O)[C@H](Cc1ccc(O)cc1)NC(=O)CN)C(=O)N[C@@H](Cc1ccccc1)C(=O)O | / | -2% | 7% | 0% | -1% | -14% | /
